Assays:
Experiment in all cases: log2 ratio of Biotin-Ahx-Ub-VS probe labelling (fragment/DMSO); higher = less target engagement (more negative = stronger competition), active = hit call of the paper (q ≤ 0.05, log2 ratio ≤ -1)
Settings in all cases: compound concentration: 200 uM; treatment time: 3 h
ALG13 = target: T1, ALG13 (UniProt Q9NP73)
T1 sequence (whole entry): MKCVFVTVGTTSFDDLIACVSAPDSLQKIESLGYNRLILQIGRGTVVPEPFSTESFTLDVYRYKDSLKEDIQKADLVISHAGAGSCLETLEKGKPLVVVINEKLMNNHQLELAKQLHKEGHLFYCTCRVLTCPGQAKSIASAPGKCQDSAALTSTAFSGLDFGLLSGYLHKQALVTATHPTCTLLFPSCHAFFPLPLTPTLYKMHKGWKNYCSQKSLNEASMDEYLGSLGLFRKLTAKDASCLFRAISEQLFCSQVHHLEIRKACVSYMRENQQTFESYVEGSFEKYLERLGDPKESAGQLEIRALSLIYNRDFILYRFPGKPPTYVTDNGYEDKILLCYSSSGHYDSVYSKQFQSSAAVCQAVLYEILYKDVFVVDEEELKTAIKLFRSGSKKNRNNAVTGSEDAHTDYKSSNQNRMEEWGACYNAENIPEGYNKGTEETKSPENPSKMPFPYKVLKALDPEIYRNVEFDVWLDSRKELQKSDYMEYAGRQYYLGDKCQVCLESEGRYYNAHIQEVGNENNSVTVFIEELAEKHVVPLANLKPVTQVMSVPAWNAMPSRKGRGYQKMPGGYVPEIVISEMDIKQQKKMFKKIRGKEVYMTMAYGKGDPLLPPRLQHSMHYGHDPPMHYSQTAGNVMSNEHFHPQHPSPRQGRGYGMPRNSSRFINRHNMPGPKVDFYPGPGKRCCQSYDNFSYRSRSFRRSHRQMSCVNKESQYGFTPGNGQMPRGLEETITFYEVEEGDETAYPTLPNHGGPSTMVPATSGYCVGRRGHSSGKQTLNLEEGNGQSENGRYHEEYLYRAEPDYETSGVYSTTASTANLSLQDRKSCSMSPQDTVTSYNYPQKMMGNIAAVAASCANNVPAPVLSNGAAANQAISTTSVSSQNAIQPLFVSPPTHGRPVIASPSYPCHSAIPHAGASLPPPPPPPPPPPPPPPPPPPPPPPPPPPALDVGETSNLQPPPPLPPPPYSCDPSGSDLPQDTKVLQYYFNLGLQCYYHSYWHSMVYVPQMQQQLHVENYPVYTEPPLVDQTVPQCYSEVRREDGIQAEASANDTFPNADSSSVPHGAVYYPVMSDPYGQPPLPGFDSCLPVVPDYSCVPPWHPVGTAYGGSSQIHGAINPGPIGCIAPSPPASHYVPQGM
Method in brief: (§1)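 Fragment (200 µM) or vehicle was incubated for 3 h with triplicate HEK293T lysate samples of 495 µg, which were then treated with Biotin-Ahx-Ub-VS at 0.5 µM final for 1 h. Labelled DUBs were enriched on NeutrAvidin, digested with LysC and trypsin, and analysed by diaPASEF LC-MS/MS. Values are average log2 fragment/vehicle ratios from an unpaired t-test on global-median-normalised Spectronaut label-free quantities, using proteins with ≥2 unique peptides.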

ATXN3 = ATXN3 (UniProt P54252)
Method in brief: as §1

BAP1 = target: T2, BAP1 (UniProt Q92560)
T2 sequence (whole entry): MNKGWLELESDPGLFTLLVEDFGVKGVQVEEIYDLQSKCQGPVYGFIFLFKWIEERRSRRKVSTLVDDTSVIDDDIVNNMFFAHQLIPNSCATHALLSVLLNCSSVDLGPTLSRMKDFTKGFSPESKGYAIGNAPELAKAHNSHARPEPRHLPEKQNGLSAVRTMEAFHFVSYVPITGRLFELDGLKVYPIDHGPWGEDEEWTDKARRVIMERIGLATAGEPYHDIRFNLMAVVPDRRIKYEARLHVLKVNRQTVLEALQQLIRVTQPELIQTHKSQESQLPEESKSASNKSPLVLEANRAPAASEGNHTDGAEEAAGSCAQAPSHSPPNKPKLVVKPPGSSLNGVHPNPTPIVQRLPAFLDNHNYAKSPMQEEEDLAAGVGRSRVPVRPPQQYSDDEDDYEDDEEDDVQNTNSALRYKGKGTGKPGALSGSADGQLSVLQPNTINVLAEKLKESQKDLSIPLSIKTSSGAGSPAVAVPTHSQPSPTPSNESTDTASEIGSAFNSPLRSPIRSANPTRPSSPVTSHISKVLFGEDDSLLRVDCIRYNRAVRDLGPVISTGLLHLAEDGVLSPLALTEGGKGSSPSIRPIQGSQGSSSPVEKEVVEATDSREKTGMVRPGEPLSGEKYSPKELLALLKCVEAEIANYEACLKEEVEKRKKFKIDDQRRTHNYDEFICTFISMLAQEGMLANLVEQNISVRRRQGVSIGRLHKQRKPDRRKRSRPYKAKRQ
Method in brief: as §1

EIF3F = EIF3F (UniProt O00303)
Method in brief: as §1

EIF3H = EIF3H (UniProt O15372)
Method in brief: as §1

FAM105A = target: T3, FAM105A (UniProt Q9NUU6)
T3 sequence (whole entry): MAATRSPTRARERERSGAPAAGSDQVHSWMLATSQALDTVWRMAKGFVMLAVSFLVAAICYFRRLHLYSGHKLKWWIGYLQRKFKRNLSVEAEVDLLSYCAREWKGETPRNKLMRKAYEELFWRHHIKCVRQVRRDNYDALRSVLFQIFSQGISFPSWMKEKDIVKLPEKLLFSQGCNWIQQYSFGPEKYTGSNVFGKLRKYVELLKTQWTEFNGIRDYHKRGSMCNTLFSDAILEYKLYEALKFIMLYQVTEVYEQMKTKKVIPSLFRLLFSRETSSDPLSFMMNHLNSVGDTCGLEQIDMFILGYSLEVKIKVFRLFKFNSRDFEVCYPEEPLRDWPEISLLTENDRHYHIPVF
Method in brief: as §1

OTUB1 = OTUB1 (UniProt Q96FW1)
Method in brief: as §1

OTUD4 = target: T4, OTUD4 (UniProt Q01804)
T4 sequence (whole entry): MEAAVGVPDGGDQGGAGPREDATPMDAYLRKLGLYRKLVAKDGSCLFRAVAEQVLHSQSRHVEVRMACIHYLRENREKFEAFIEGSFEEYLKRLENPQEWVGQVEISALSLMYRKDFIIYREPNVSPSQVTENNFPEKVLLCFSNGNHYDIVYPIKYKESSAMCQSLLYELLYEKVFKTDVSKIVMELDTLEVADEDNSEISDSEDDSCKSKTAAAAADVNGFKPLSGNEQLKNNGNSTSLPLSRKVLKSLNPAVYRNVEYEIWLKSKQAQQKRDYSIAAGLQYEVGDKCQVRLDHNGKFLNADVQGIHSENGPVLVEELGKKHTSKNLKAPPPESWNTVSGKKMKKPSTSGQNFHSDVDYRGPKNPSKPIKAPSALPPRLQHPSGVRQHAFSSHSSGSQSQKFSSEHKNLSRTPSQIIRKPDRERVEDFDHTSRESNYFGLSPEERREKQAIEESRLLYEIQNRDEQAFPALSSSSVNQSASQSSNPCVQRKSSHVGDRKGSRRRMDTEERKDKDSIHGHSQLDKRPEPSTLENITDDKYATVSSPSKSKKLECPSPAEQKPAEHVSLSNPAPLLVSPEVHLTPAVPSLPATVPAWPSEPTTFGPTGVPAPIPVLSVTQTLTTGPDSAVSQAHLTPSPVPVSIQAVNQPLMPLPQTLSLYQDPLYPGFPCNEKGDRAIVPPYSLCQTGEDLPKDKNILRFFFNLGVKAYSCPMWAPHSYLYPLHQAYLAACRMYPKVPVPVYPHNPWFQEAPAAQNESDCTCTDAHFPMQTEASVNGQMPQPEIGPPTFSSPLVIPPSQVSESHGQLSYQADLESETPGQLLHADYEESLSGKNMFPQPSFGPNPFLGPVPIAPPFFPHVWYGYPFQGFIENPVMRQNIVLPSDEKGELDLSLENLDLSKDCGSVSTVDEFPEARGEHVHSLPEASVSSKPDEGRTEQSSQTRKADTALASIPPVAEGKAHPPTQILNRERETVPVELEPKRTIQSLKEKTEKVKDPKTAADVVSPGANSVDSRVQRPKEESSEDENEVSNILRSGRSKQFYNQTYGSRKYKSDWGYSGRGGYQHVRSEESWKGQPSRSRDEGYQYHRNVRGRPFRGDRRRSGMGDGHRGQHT
Method in brief: as §1

OTUD5 = target: T5, OTUD5 (UniProt Q96G74)
T5 sequence (whole entry): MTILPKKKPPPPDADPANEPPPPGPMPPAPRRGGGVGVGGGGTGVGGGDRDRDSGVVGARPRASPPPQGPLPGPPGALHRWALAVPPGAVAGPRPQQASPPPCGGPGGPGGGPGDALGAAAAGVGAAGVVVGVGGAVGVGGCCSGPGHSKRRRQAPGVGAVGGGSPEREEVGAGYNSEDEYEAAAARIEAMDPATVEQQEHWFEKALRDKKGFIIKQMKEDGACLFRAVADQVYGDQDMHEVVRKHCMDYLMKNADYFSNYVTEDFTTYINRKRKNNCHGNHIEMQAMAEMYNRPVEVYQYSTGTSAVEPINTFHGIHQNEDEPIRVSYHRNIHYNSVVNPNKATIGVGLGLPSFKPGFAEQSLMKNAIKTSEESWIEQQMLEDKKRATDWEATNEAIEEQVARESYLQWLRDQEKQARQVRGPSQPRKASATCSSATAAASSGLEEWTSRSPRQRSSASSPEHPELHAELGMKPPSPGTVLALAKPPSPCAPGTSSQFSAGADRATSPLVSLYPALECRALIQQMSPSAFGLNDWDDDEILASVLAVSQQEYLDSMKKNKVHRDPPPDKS
Method in brief: as §1

Measured: log2 ratio of Biotin-Ahx-Ub-VS probe labelling

EIF3F, sequence (O00303 whole entry): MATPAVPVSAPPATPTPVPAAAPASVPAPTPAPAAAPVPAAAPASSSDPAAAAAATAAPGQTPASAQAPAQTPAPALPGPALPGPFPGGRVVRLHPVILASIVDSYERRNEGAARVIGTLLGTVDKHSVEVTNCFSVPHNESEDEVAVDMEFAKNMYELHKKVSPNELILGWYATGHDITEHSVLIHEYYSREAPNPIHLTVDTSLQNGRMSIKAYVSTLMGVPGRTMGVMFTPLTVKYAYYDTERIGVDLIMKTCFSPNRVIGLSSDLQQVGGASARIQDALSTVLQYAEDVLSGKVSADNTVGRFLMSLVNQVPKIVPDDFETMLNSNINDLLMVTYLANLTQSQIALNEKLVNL
OTUB1, sequence (Q96FW1 whole entry): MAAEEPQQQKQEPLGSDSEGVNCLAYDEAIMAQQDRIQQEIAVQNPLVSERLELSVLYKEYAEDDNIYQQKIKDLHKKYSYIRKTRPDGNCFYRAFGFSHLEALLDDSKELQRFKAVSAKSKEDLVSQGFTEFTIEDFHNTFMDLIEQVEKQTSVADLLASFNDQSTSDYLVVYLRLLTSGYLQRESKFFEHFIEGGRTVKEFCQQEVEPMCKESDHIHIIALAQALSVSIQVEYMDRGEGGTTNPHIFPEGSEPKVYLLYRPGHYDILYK
EIF3H, sequence (O15372 whole entry): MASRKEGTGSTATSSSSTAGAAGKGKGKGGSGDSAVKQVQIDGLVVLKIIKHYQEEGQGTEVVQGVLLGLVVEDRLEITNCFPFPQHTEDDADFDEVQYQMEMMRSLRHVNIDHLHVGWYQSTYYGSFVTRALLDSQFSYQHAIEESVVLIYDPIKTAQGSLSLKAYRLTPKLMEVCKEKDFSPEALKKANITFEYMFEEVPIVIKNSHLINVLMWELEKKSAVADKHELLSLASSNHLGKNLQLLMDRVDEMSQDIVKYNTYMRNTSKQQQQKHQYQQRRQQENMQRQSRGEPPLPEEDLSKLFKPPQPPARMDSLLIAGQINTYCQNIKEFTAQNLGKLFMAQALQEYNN
ATXN3, sequence (P54252 whole entry): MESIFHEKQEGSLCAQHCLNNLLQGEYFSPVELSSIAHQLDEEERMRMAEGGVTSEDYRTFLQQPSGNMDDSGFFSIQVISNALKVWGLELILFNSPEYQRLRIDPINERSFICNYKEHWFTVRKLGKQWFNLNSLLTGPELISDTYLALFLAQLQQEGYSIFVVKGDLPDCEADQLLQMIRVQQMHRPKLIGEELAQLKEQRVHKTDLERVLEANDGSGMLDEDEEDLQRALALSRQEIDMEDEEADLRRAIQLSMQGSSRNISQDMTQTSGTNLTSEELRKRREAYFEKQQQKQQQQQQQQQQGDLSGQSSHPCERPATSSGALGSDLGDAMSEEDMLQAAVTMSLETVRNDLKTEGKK

O=C(CCl)N1CCC(OCc2ccccc2F)CC1
inactive: ALG13 -0.0579 | ATXN3 -0.708 | BAP1 -0.64 | EIF3F -0.319 | EIF3H -0.284 | FAM105A -0.178 | OTUB1 -0.00851 | OTUD4 -0.169 | OTUD5 -0.0801
